# AmpC inh detg – qHTS Inhibitors of AmpC Beta-Lactamase (assay with detergent); P00811; AmpC hydrolysis of nitrocefin, absorbance 480 nm, 0.01% Triton; Potency, µM (top dose mostly 114 µM), for the others: at the highest dose activity change, negative = inhibition, most hits filed as inhibitors; 370,000 compounds, 0.041% hits;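 further: 0% = no-compound wells and -100% = no-enzyme wells; nearly all actives have a fitted effect of over 25% in size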
# Target sequence (P00811 whole entry, looked up): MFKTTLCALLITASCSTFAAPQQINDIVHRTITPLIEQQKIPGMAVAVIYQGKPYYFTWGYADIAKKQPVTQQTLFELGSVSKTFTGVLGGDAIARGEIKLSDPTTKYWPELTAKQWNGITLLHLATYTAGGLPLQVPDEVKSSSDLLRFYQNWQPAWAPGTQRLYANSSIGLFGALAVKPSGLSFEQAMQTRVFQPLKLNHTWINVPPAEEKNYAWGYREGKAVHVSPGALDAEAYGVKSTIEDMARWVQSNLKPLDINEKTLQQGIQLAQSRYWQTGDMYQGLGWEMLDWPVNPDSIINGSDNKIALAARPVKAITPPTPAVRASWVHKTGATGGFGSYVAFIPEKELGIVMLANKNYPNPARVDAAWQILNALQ
#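 AmpC (5.3 nM in the dispensed reagent) in 20 mM phosphate pH 7.0 with 0.01% (detergent screen) or 0.0001% Triton X-100 was preincubated with compounds for 15 min at room temperature. Nitrocefin was then added from an 800 uM solution, and hydrolysis was followed at 480 nm.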
# Sm TGR block – qHTS Assay for the Inhibitors of Schistosoma Mansoni Peroxiredoxins. Schistosoma mansoni thioredoxin glutathione reductase (TGR), Q962Y6. purified TGR, DTNB reduction, TNB absorbance 405 nm. Potency, µM (doses to about 114 µM), for inactives: at the top dose activity change, negative = inhibition, hits mostly inhibitors. 360,000 compounds, 3% hits. AID 485364, 2010; further: on the % scale 0 is the no-effect control and ±100 the full control effect; nearly all actives have a fitted effect of over 60% in size
#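 First, TGR (20 nM dispensed) and NADPH were mixed with compound. Second, a 15 min room-temperature incubation followed. Third, further NADPH and then DTNB were added to start the reaction. Finally, TNB absorbance was monitored kinetically.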
# RE007 growth inh – qHTS Assay for Inhibitors of the HIV-1 protein Vpr | Potency, µM (titrated, usually from 92.2 µM), without a hit: top-dose activity change, negative = less growth, most hits filed as inhibitors | S. pombe RE007 Vpr strain, BacTiter-Glo ATP luminescence, 24 h | 360,000 compounds, 0.21% hits | AID 651644, 2012; active means well fitted falling curve with a large enough effect; inconclusive means small, poorly fitted or top-dose-only effect; inactive means no such curve, though single readings can be large or run the other way; further: on the % scale 0 is the no-effect control and ±100 the full control effect; nearly all actives have a fitted effect of over 50% in size
#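 Fission yeast RE007 carrying one integrated HIV-1 vpr copy, seeded at OD 0.01 in PMG+AL medium with 23 nL pinned compound. Grown 24 h at 30 degrees; viability read by BacTiter-Glo luminescence after 5 min.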
# SARS PLpro yeast – qHTS of Yeast-based Assay for SARS-CoV PLP. S. cerevisiae expressing SARS-CoV PLpro, growth rescue. Potency, µM (series often up to 32.9 µM), for the others: at the top dose activity, positive = growth rescue, hits mostly activators. 330,000 compounds, 0.19% hits. AID 485353, 2010; calls by dose curve; further: 0% is about no effect; nearly all actives have a fitted effect of over 55% in size
# AmpC no deterg – qHTS Inhibitors of AmpC Beta-Lactamase (assay without detergent); P00811; AmpC nitrocefin hydrolysis, absorbance 480 nm, 0.0001% Triton; Potency, µM (titrated, usually from 57.1 µM), for the others: at the highest dose activity change, negative = inhibition, actives largely listed as inhibitors; 330,000 compounds, 0.52% hits;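 further: plate controls were no compound for no effect and no enzyme for full effect; nearly all actives have a fitted effect of over 20% in size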
#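 AmpC (5.3 nM in the dispensed reagent) in 20 mM phosphate pH 7.0 with 0.01% (detergent screen) or 0.0001% Triton X-100 was preincubated with compounds for 15 min at room temperature. Nitrocefin was then added from an 800 uM solution, and hydrolysis was followed at 480 nm.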
# TbPYK inhibitor – qHTS of Trypanosoma Brucei Inhibitors; Potency, µM (top dose mostly 76.8 µM), without a hit: at the top dose activity, negative = inhibition, most hits filed as inhibitors; TbPYK enzyme, Kinase-Glo Plus ATP luminescence, 45 min; 410,000 compounds, 0.12% hits; further: on the % scale 0 is the no-effect control and ±100 the full control effect; nearly all actives have a fitted effect of over 50% in size
#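 Luminescence from Kinase-Glo Plus, added after a 45-minute room-temperature reaction, served as the end-point read-out. The enzyme and substrate were preincubated with compound before ADP (130 uM final) initiated turnover. Concentration-effect curves came from normalized qHTS data.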
# * hit, by the source's call; ? = inconclusive; . = no result given; [ ] = another dose, or the depositor's remark. A selection: hits, their analogues and other compounds. The true share with any hit is near 3.3%. Unless noted, the call rests on the fitted dose curve; in most records, active means well fitted curve in the direction sought with a large enough effect; inconclusive means small, poorly fitted or top-dose-only effect, or another doubt; inactive means no such curve, though single readings can be large; an effect the other way counts as inactive or inconclusive. Potency means the concentration at half of the fitted maximal effect.
SMILES,AmpC inh detg,Sm TGR block,RE007 growth inh,SARS PLpro yeast,AmpC no deterg,TbPYK inhibitor
Oc1cc2c(cc1CN1CCN(c3ncccn3)CC1)OCO2,1%,1µM*,2%,-8%,31%,2%
Cc1c(O)ccc(C(=O)CN2CCN(c3ccccc3)CC2)c1O,?,22µM*,15%,14%,-26%,1%
Cc1ccc(-n2c(-c3cccnc3)n[nH]c2=S)c(C)c1,-7%,2%,5%[3.69 µM],6%,-10%,.
COc1ccc(C(C)NC(=O)CN(c2cc(OC)ccc2OC)S(=O)(=O)c2ccccc2)cc1 (stereo not given),-6%,3%,.,.,.,-24%
O=C(NC(=S)NCc1ccccc1)c1ccc2c(c1)OCO2,?,40µM*,-20%,?,-35%,-3%
Cc1nc([N+](=O)[O-])cn1CC(=O)c1ccc(Cl)cc1,?,4%,17%,-4%,-19%,4%
COc1ccc(C)cc1NC(=O)CSc1nc(=O)n(Cc2ccncc2)c2c1CCC2,1%,-3%,.,.,.,0%
COc1ccc(-c2cc(C)nc3c(-c4ccc(OC)c(OC)c4)c(C)nn23)cc1,0%,3%,.,.,.,-8%
Cc1ccc(N2C(=O)CS(=O)(=O)CC2=O)cc1,9%,8.9µM*,7%,0%,-32%,5%
COc1cc(N=c2ssnc2Cl)c(OC)cc1Cl,3%,?,?,-2%,-8%,11µM*
O=C(Oc1cccnc1)c1ccc(Cl)c(Cl)c1,-1%,-12%,32µM*,-9%,-2%,-4%
NS(=O)(=O)c1ccc(CNC(=O)/C=C/c2cccc(Cl)c2)cc1,-6%,3%,6%,21%,-15%,1%
COC(=O)N1C(=O)[C@@](c2ccccc2)(C(C)C)N1C(=O)OC,-23%,35µM*,-11%,-14%,5%,-8%
Cc1cc(C)c(NC(=O)C(=O)NCC(c2cccnc2)N2CCN(Cc3ccccc3)CC2)c(C)c1 (stereo not given),29%,20%,.,.,.,-5%
C/C(=C\c1cc2ccccc2o1)C1Nc2cccc3cccc(c23)N1,6%,13µM*,.,5%,-10%,-7%
S=C(NCc1cccs1)Nc1ccccc1Cl,9%,11µM*,-9%,1%,-14%,-2%
O=C(Nc1nc(-c2ccc(Cl)cc2Cl)cs1)C1CCCO1 (stereo not given),-3%,-2%,16µM*,-47%,-7%,-1%
COc1cc(N=Nc2cccc(S(N)(=O)=O)c2)c2ccccc2c1N,-15%,56µM*,-5%,-2%,-32%,-14%
CC1CSc2nc3sc4c(c3c(=O)n21)CCCC4 (stereo not given),-5%,0%,22µM*,6%,4%,-19%
COc1ccccc1C(=O)NCC(=O)OC(C)C(=O)NC1CCCCC1C (stereo not given),-2%,3%,-9%,0%,11%,-1%
COc1cc(SC#N)ccc1N=Cc1c(C)[nH]n(-c2ccc(C)cc2C)c1=O,7%,6%,15%,.,.,-11%
O=C(CCNc1cc(Cl)cc(Cl)c1)c1ccco1,0%,?,?,-18%,-9%,-4%
COc1ccc(-c2cc(C(=O)N3CCCC(C(F)(F)F)C3)c3ccccc3n2)cc1 (stereo not given),-5%,1%,-7%,7%[6.58 µM],27%,-11%
CCOc1cccc2sc(NC(=O)c3ccc(S(=O)(=O)N4CCCCC4)cc3)nc12,-5%,5%,.,.,.,-9%
CCc1ccc2oc(C(=O)Nc3cc(C)ccc3C)cc(=O)c2c1,8%,3%,.,.,.,-10%
SMILES,AmpC inh detg,Sm TGR block,RE007 growth inh,SARS PLpro yeast,AmpC no deterg,TbPYK inhibitor
CC1CCN(C(=O)CSc2nnc(Cc3cccn3C)n2-c2ccc(F)cc2)CC1,?,-28%,-15%,0%,6.3µM*,-8%
COc1ccccc1CNC(=O)COC(=O)c1cc(-c2ccco2)nc2ccccc12,-3%,10µM*,-17%,0%,-43%,5%
CCCCOc1ccc(N2C(=O)CC(NCCc3ccc(S(N)(=O)=O)cc3)C2=O)cc1 (stereo not given),1%,-31%,63µM*,-18%,-9%,-5%
O=C(CSCc1c(F)cccc1Cl)NCCSCc1ccco1,4%,.,-20%,0%,-7%,1%
Cc1ccc(S(=O)(=O)N/N=C/c2c[nH]c3ccccc23)cc1,4%,-15%,7%,0%,-24%,-1%
CC(=O)OC[C@]12CCC(C)=C[C@H]1O[C@@H]1[C@H](O)[C@@H](OC(C)=O)[C@@]2(C)[C@]12CO2,3%,5%,3.2µM*,-10%,-10%,4%
COc1ccc2cc(-c3nc4ccc(C(=O)O)cc4[nH]3)c(=O)oc2c1,-1%,-8%,.,.,.,-6%
CCn1cc2nc(SCC(=O)Nc3ccc(C)cc3C)n(Cc3ccc(C)cc3)c(=O)c2n1,3%,-2%,.,.,.,-4%
O=C(Nc1cccc(Cl)c1)Nc1ncc(CCNc2ncnc3ccsc23)s1,.,.,.,.,.,0%
Cc1cc(OCc2nc(-c3cccnc3)no2)c(C)cc1Br,-6%,6%,3%,5%,0%,4%
CC(CSC(=O)c1ccccc1)C(=O)N1CC(Sc2ccccc2)CC1C(=O)O (stereo not given),.,.,.,.,.,0%
CNC(=O)c1c(NC(=O)C(C)C)sc2c1CCC2,-8%,45µM*,15%,-1%,7%,-1%
COc1ccc(CN(CCC(c2ccc3c(c2)OCO3)c2ccccc2OC)C(C)=O)cc1 (stereo not given),-5%,-6%,.,.,.,-5%
Cc1ccc(Oc2nc3ccccn3c(=O)c2/C=C(\C#N)c2nc3ccccc3s2)c(C)c1,22%,0%,.,.,.,?
Cc1ccccc1C(=O)Nc1nnc(S(=O)(=O)N(C)Cc2ccccc2)s1,-4%,-8%,.,.,.,3%

# High-throughput results from PubChem BioAssay.
